Laboratory results: PubChem BioAssay AID651814 (National Center for Advancing Translational Sciences (NCATS), 2012)
In all, about 2,100 compounds went through this assay and about 590 (28%) were called active. Not shown: some 42% with an inconclusive outcome. Some of the results follow. Values without a mark were called inactive. Calls come from the whole dose curve; as a rule, active = well fitted inhibition curve with a large enough effect; inconclusive = small, poorly fitted or top-dose-only effect; inactive = flat fitted curve, though single readings scatter.

molecular target: DNA dC->dU-editing enzyme APOBEC-3F (Homo sapiens) (UniProt Q8IUX4); test: qHTS for inhibitors of Vif-A3F interactions: Cherry picks; conditions: HeLa A3F-eYFP + Vif (tagged APOBEC3F with the HIV-1 protein that degrades it), eYFP fluorescence, 24 h; note: nearly all actives have a fitted effect of over 70% in size;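 for max response: % of control where 0% means no effect; active compounds raise eYFP fluorescence by blocking Vif-driven A3F loss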
Outline: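 HeLa cells stably expressing A3F-eYFP plus Vif, cultured overnight, then exposed to compounds at several concentrations for 24 h at 37 deg C. Reduced Vif-driven degradation read as rising eYFP fluorescence (488 nm ex/500-530 nm em) by laser-scanning cytometry; MG132 as positive control.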
Potency is the fitted concentration of half-maximal effect.

Sequence of DNA dC->dU-editing enzyme APOBEC-3F (Homo sapiens) (Q8IUX4 whole entry, looked up): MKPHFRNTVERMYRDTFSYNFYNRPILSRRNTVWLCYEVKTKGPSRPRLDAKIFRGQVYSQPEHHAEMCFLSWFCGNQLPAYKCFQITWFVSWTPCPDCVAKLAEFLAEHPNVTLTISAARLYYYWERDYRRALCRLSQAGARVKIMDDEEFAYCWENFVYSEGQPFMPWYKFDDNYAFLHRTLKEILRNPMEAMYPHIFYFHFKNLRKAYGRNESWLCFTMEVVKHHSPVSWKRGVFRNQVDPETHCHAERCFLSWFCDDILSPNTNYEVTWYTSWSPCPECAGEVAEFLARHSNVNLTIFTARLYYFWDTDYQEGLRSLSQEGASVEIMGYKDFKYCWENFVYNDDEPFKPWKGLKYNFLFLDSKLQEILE

Row | SMILES | Potency | max response
1 | COc1ccc(-c2csc(NC(=S)NC(=O)/C=C/c3ccco3)n2)cc1Br | 7.04 µM (active) | –
2 | CC(C)Cn1c(N)c(C(=O)COC(=O)c2ccc([N+](=O)[O-])o2)c(=O)n(C)c1=O | – | 3.32%
3 | c1ccc(-c2cnn3c(-c4ccccc4)c(-c4ccccc4)nc3n2)cc1 | 1.84 µM (active) | –
4 | COc1ccc2[nH]cc(/C=C/c3cc[n+](C)cc3)c2c1 | 13 µM (active) | –
5 | CC[n+]1c(C=C2C=C(C)OC(C)=C2)sc2ccccc21 | 2.31 µM (active) | –
6 | C=CCN1C(=O)/C(=C2/Sc3ccc(OC)cc3N2CC)SC1=S | 9.2 µM (active) | –
7 | Cc1cccn2c(=O)c3cc(C#N)c(=NC(=O)c4cccs4)n(CCCOC(C)C)c3nc12 | – | -23.5%
8 | COc1ccc(S(=O)(=O)N2c3ccccc3OCC2CC(=O)O)cc1 (stereo unspecified) | – | -27.6%
9 | Cc1cccc2cc3c(N)c(C(=O)N4CCc5ccccc54)sc3nc12 | 6.51 µM (active) | –
10 | CCN(CC)c1ccc(/C=C/c2ccccn2)cc1 | 5.17 µM (active) | –
11 | C/C(CCC(C)C)=N\NC(=S)NCc1ccccc1 | – | -4.2%
12 | CCN(CC)c1nc(C)c(C(=S)Nc2cc([N+](=O)[O-])ccc2Cl)s1 | – | -3.83%
13 | Cn1nnc2c[n+](CC(=O)c3ccc(Cl)cc3)cc(Br)c21 | 17.7 µM (active) | –
14 | COc1cc(/C=C/c2ccnc3ccccc23)ccc1N(C)C | 9.2 µM (active) | –
15 | CN(C)c1ccc(/C=C/C(=O)c2c(O)c3ccccc3oc2=O)cc1 | 1.46 µM (active) | –
16 | O=[N+]([O-])c1ccccc1S(=O)(=O)Nc1ccc(-c2ccc(N3CCOCC3)nn2)cc1 | – | -8.95%
17 | CC(=O)Nc1ccc(S(=O)(=O)Nc2nc3ccccc3nc2Nc2ccc3ccccc3c2)cc1 | – | 0.168%
18 | O=C(Cn1cnc2c(cnn2-c2ccc(F)cc2)c1=O)NCc1ccco1 | – | -25.6%
19 | CCOc1ccccc1OCC(=O)N/N=C(\C)Cc1ccc(OC)cc1 | – | -18.5%
20 | O=c1[nH]cnc2n[nH]nc12 | 2.31 µM (active) | –
21 | COC(=O)c1c(-c2ccccc2Cl)noc1/C=C/N(C)C | – | 2.98%
22 | CC[n+]1ccccc1/C=C/c1ccc(N(C)C)cc1 | 20.6 µM (active) | –
23 | CCOc1cc(/C=C2\CCC/C(=C\c3cc(Cl)c(O)c(OCC)c3)C2=O)cc(Cl)c1O | 7.04 µM (active) | –
24 | CC1(C)Cc2c(sc3ncnc(NNC(=S)NCc4ccccc4)c23)CO1 | – | -20.8%

Row | SMILES | Potency | max response
25 | N#CCSc1ccccc1NC(=O)CN1C(=O)NC(CCc2ccccc2)C1=O (stereo unspecified) | – | -19.2%
26 | COc1cc(C2C(C#N)=C(N)Oc3cc(O)ccc32)cc2c1OCO2 (stereo unspecified) | – | -28.2%
27 | CN(C)c1ccc(/C=C/c2ccnc3cc(Cl)ccc23)cc1 | 2.91 µM (active) | –
28 | CCS(=O)(=O)N1CCc2cc(C(=O)N3CCN(c4cccc(C(F)(F)F)c4)CC3)ccc21 | – | -12.8%
29 | CCCCOc1ccc(-c2nnn(CC(=O)NCc3ccco3)n2)cc1 | – | -20.9%
30 | CN(C)c1ccc(/C=C2\Oc3ccc(C#Cc4cccc(N)c4)cc3C2=O)cc1 | 12.5 µM (active) | –
31 | CC(=O)Nc1sc(/C(C#N)=C/c2ccc(Cl)c(Cl)c2)nc1-c1ccc(C)cc1 | 2.59 µM (active) | –
32 | COc1ccc(C2=CC(c3ccc(N(C)C)cc3)n3nnnc3N2)cc1 (stereo unspecified) | – | -6.88%
33 | O=[N+]([O-])c1ccc(C2=NN(c3ccccc3)C(c3ccco3)C2)cc1 (stereo unspecified) | 1.25 µM (active) | –
34 | Cc1cc(C)c(NC(=O)Cn2c(=O)n(Cc3ccc(C(=O)NCc4ccco4)cc3)c(=O)c3sccc32)c(C)c1 | 14.6 µM (active) | –
35 | CCc1ccc2nc(N(CCCN(C)C)C(=O)c3ccc(S(=O)(=O)N(C)C4CCCCC4)cc3)sc2c1 | – | -4.66%
36 | O=Cc1s/c(=N\S(=O)(=O)c2ccccc2)n(CCCCl)c1Cl | – | -29.9%
37 | S=c1[nH]cnc2sc(-c3ccccc3)cc12 | – | -2.16%
38 | COc1ccc2c(c1)N(C)/C(=C/c1cccc[n+]1C)S2 | 7.04 µM (active) | –
39 | COc1cc(N2CCCC2)c(OC)cc1/C=C1/NC(=S)NC1=O | 3.53 µM (active) | –
40 | COC(=O)[C@@]1(Cc2ccccc2)[C@@H]2C(=CC(=O)[C@H]2CC(=O)C(=O)N(C)C)CN1C(=O)c1ccccc1 | – | -26.2%
41 | COc1ccc(NS(=O)(=O)c2cc([N+](=O)[O-])ccc2N/N=C/c2c(C)[nH]c3ccccc23)cc1 | 16.4 µM (active) | –
42 | CCOC(=O)c1ccc(NC(=S)NC(=O)C2CCCC2)cc1 | – | -3.01%
43 | Cc1ccc(NC(=S)N=Nc2c(O)n(C)c3ccc(S(=O)(=O)N4CCOCC4)cc23)cc1 | – | 3.82%
44 | COc1cc(OC)c(/C=C/c2ccc3ccccc3[n+]2C)c(OC)c1 | 5.17 µM (active) | –
45 | O=C(NCc1ccco1)C1Cc2c(-c3cccc(F)c3)ccnc2O1 (stereo unspecified) | – | -27.2%
46 | C=CCN1C(=O)c2ccc(C(=O)N(CC(C)C)c3c(N)n(CCCC)c(=O)[nH]c3=O)cc2C1=O | – | 4.71%
47 | O=[N+]([O-])c1ccccc1C1Nc2cccc3cccc(c23)N1 | – | 1.22%
48 | C=CCSc1nc2sc3c(c2c(=O)n1CC)CCC3 | – | -3.63%

Row | SMILES | Potency | max response
49 | C/C(CCc1ccc2c(c1)OCO2)=N\NC(=S)NC(C)C | – | -2.82%
50 | O=C(Nc1ccc(Cl)cn1)c1cccc(S(=O)(=O)N2CCCCCC2)c1 | – | -1%
51 | CC(C)C1C(=O)N(Cc2cn(CCC3OCCCO3)nn2)CCS(=O)(=O)N1Cc1ccc(-c2cccc(CO)c2)cc1 (stereo unspecified) | – | -10.5%
52 | COc1cc(/C=C2/CCC/C(=C\c3cc(O)c(OC)c(Cl)c3)C2=O)cc(Cl)c1O | 8.2 µM (active) | –
53 | CCCN(C(=O)CSc1n[nH]c(-c2ccc(OC)cc2)n1)c1c(N)n(Cc2ccccc2)c(=O)[nH]c1=O | – | -13.7%
54 | O=C1/C(=C/c2ccc(O)cc2)SC(=S)N1CC1CCCO1 (stereo unspecified) | – | 5.6%
55 | O=[N+]([O-])c1ccc(/C=C/C2=NN(c3ccccc3)C(c3ccco3)C2)o1 (stereo unspecified) | 2.59 µM (active) | –
56 | O=C(Cn1c(=O)n(Cc2ccco2)c(=O)c2sc3ccccc3c21)Nc1ccccc1C(F)(F)F | 14.6 µM (active) | –
57 | COc1ccccc1N1CCN(C(=O)c2ccc3ncsc3c2)CC1 | – | -21%
58 | COc1ccc(N=Cc2sc(O)c3ccccc23)cc1 | 8.86 µM (active) | –
59 | COCCCNC(=S)N/N=C/c1cccc(OC)c1O | – | -1.71%
60 | Cc1ccc2[nH]cc(/C=C/c3cc[n+](C)cc3)c2c1 | 1.4 µM (active) | –
61 | Cc1cccc(OCCOc2ccccc2C=C(C#N)C#N)c1 | – | -24.6%
62 | COc1ccc(S(=O)(=O)Nc2cc(Sc3ncn[nH]3)c(O)c3ccccc23)cc1 | – | -14.9%
63 | CCOc1cc([N+](=O)[O-])cc2c1C(=O)Nc1ccccc1O2 | – | -12%
64 | CCCCCCn1c(=O)[nH]c2nc3cc(N)ccc3nc2c1=O | – | -0.0141%
65 | COc1cc(/C=C2\SC(=Nc3cccnc3)NC2=O)cc(OC)c1OC | – | -8.17%
66 | COc1cccc(/C(O)=C/c2nc3ccc(C(=O)NCCc4cccc(C)c4)cc3[nH]c2=O)c1 | 11.6 µM (active) | –
67 | CN(C)c1ccc(/C=C/c2ccnc3c(N)cccc23)cc1 | 16.4 µM (active) | –
68 | COc1cccc(CNCCSc2nnnn2C)c1OCc1ccc(F)cc1 | – | -0.625%
69 | Cc1cc(C(F)(F)F)c2c(N)c(C(=O)Nc3cc(C)on3)sc2n1 | – | -20.9%
70 | COc1cc(OC)cc(C(=O)Nc2ccccc2C(=O)NC2CC2)c1 | – | -22.6%
71 | Cc1ccc(CNC(=O)c2cccc3c2C(=O)c2ccc(N4CCC(C)CC4)cc2S3(=O)=O)cc1 | 16.4 µM (active) | –
72 | C=CCn1cc(/C=C/c2cc[n+](C)cc2)c2ccccc21 | 2.23 µM (active) | –

Row | SMILES | Potency | max response
73 | C/C(=N\NC(=O)C(C)n1nc(C)c([N+](=O)[O-])c1C)c1ccccc1O (stereo unspecified) | – | 0.94%
74 | O=S(=O)(Nc1cc(Sc2ncn[nH]2)c(O)c2ccccc12)c1ccccc1 | – | -29.8%
75 | COc1ccc(N2C(=O)NC3CC2(C)Oc2ccccc23)cc1OC (stereo unspecified) | – | -29.4%
76 | COc1cccc(-c2ccc3c(N)c(C(=O)c4ccc(Cl)cc4)sc3n2)c1 | 18.4 µM (active) | –
77 | NC1=NC(=O)/C(=C/c2cc(Br)c(O)c(Br)c2)S1 | – | -7.06%
78 | O=c1c(Cl)c2oc3ccccc3nc-2c2ccccc12 | 18.4 µM (active) | –
79 | CN(C)c1ccc(/C=C(/C#N)C(=O)Nc2nc3c(s2)CCN(Cc2ccccc2)C3)cc1 | 0.704 µM (active) | –
80 | O=C(Nc1cc(Cl)cc2c1-c1ccc(Cl)cc1C2O)C(Cl)Cl (stereo unspecified) | – | -15.3%
81 | CC(=O)/C(N=Nc1cc(C)ccc1O)=C(\C)O | 20.6 µM (active) | –
82 | CN(C)c1ccc(/C=C(/C#N)C(=O)NCc2ccccc2)o1 | 14.6 µM (active) | –
83 | Cc1ccc(C(=O)Nc2sc(Cc3ccc4c(c3)OCO4)c(C)c2C(N)=O)cc1 | 6.51 µM (active) | –
84 | CCOc1ccc2nc(NC(=O)c3nc(SC(C)C)ncc3Cl)sc2c1 | – | -25.8%
85 | NC(=O)c1ccc(NC(=O)C#Cc2ccccc2)cc1 | – | -20.2%
86 | COc1ccc(N/C=C/c2nc(SC)nnc2C)cc1 | – | -11.1%
87 | CCS(=O)(=O)C1=NN2C(=N)/C(=C\c3ccc(SCc4ccco4)o3)C(=O)N=C2S1 | – | -0.189%
88 | O=C(N/N=C/c1c(O)n(-c2ccc(Cl)cn2)c(=O)c2ccccc12)c1ccncc1 | – | -9.07%
89 | O=C(Nc1ncc(Cc2ccc(SC(F)F)cc2)s1)c1ccccc1 | – | -6.02%
90 | O=C(CCCCl)Oc1ccc2cc(-c3ccc4ccccc4n3)c(=O)oc2c1 | – | 3.21%
91 | CC[n+]1ccc(/C=C/c2c[nH]c3ccccc23)cc1 | 9.2 µM (active) | –
92 | CCCCN1C(=O)C2Cc3c([nH]c4ccccc34)CN2C1=S (stereo unspecified) | 15.8 µM (active) | –
93 | Nc1c(C(=O)c2ccccc2)sc2nsc(SCCN3CCCC3)c12 | 14 µM (active) | –
94 | CCN(CC)c1ccc(/C=C(/C#N)c2nc3ccccc3[nH]2)c(OC(C)C)c1 | 2.06 µM (active) | –
95 | COc1ccc(C(=O)C[n+]2cc(Br)cc3ccccc32)cc1 | 8.2 µM (active) | –
96 | CCN(CC)c1ccc(/C=C/C2=C3C=CC=CC3NC=C2)cc1 (stereo unspecified) | 18.4 µM (active) | –
